# Data reported in PubChem BioAssay.
# Active and inactive are the calls of the source. Unless noted, how the calls were made is not given here.
# Columns and labels:
# [1] = compounds binding Alexa647 anti-His antibody – biochemical, small-molecule microarray, 635 nm fluorescence, artefact control for SMM control protein annotation, primary screen (AID 1128); details: higher = more signal;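 further: score merges feature fluorescence with signal-to-noise for each printed compound spot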
# [2] = tested on: Human papillomavirus type 1a E7 protein (residues 1-88); assay: HPV1a E7 small-molecule binders, primary screen, biochemical, small-molecule microarray, residues 1-88, 635 nm (AID 1129); details: small-molecule microarray binding, fluorescence 635 nm; higher = more signal
# [3] = biological target: Focal adhesion kinase 1 (Homo sapiens) (UniProt Q05397); assay: PTK2 protein binding on printed compound slides – biochemical, small-molecule microarray, 635/667 nm fluorescence, BSA, DTT, primary screen (AID 1130); details: 635 nm fluorescence, higher = more signal;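 further: composite of spot emission at 667 nm and signal to noise over triplicate slides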
# Sequence of Focal adhesion kinase 1 (Homo sapiens) (Q05397 whole entry, looked up): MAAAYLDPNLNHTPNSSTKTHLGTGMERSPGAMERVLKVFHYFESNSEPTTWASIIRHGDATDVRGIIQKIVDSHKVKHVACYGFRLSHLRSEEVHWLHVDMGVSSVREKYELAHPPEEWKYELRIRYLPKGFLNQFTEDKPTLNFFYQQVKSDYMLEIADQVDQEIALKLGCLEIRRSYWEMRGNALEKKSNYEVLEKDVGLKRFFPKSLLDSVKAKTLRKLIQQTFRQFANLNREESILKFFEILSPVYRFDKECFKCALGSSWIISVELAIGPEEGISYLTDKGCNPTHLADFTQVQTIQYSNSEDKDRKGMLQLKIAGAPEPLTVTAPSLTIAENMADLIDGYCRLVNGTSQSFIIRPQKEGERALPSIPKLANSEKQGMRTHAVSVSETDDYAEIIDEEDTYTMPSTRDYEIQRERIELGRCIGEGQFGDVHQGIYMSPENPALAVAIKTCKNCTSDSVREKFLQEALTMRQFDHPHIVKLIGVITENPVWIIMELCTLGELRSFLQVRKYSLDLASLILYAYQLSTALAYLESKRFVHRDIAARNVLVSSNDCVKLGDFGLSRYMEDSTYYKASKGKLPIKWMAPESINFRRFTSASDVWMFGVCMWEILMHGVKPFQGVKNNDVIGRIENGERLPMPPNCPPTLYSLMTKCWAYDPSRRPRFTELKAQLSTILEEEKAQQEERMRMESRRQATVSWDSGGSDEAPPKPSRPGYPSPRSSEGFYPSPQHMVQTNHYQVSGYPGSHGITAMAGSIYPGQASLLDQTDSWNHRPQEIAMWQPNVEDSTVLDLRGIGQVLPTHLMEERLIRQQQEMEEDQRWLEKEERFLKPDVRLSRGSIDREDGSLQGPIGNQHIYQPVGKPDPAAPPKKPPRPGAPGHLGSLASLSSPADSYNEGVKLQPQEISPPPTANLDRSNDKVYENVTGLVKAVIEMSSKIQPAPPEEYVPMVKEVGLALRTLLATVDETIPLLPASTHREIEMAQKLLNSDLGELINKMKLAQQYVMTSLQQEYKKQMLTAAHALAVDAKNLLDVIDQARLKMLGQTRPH
# [4] = tested on: Fibrinogen (Alexa647-labelled); assay: Alexa647-fibrinogen binding to printed small molecules – biochemical, small-molecule microarray, 635/667 nm fluorescence, artefact control for SMM control-protein annotation, profiling panel (AID 1131); details: fibrinogen-A647 binding fluorescence, higher = more signal;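 further: z-score merges 667 nm fluorescence with per-spot signal-to-noise over triplicate slides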
# [5] = biological target: Follistatin (Homo sapiens) (UniProt P19883); assay: FST protein binding to printed compounds – biochemical, small-molecule microarray, 635/667 nm fluorescence, primary screen (AID 1132); details: 635 nm fluorescence, higher = more signal
# Sequence of Follistatin (Homo sapiens) (P19883 whole entry, looked up): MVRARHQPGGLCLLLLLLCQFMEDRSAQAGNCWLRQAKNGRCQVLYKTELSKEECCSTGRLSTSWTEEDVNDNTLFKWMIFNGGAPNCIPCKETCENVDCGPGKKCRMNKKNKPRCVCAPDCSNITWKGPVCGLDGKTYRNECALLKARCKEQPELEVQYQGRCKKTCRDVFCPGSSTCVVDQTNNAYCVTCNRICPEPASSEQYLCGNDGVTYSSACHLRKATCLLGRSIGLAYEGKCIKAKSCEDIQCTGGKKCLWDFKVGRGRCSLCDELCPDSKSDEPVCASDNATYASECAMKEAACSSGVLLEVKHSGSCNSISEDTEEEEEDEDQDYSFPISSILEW
# [6] = biological target: Fibroblast growth factor 2 (Homo sapiens) (UniProt P09038); assay: basic fibroblast growth factor binding to printed compounds – biochemical, small-molecule microarray, 635/667 nm fluorescence, primary screen (AID 1133); details: FGF2, fluorescence 635/667, higher = more signal
# Sequence of Fibroblast growth factor 2 (Homo sapiens) (P09038 whole entry, looked up): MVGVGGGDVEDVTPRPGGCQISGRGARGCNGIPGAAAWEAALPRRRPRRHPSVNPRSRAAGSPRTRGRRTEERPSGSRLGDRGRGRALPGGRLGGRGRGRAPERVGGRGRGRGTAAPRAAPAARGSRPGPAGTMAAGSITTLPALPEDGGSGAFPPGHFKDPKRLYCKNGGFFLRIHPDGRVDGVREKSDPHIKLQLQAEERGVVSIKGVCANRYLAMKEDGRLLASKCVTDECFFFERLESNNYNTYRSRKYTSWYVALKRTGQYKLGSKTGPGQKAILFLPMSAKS
# [7] = JC-1 mitochondrial potential readout, lung cancer cells – cell-based, A549, JC-1 fluorescence, basal, 24 h, 100 nL, profiling panel (AID 1138); details: higher = more signal;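 further: A549 lung adenocarcinoma cells under basal conditions with no added stimulus; test concentration not given here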
# Lefty1 = Lefty1 protein binding to printed compounds – biochemical, small-molecule microarray, 635/667 nm fluorescence, primary screen (AID 1139); details: fluorescence 635/667, higher = more signal
# [8] = tested on: wheat germ agglutinin (Triticum aestivum), Alexa647-labelled; assay: Alexa647-WGA lectin binding to printed small molecules – biochemical, small-molecule microarray, 635/667 nm fluorescence, artefact control for SMM control-protein annotation, profiling panel (AID 1140); details: WGA-A647 binding, 635 nm fluorescence, higher = more signal;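 further: score merges 667 nm feature emission with signal to noise over triplicate slides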
# [9] = biological target: Luciferin 4-monooxygenase (Photinus pyralis) (UniProt P08659); assay: inhibition of purified Photinus pyralis luciferase – biochemical, luminescence, purified enzyme, 2006 set, primary screen (AID 1141); details: purified firefly luciferase, SteadyGlo luminescence, 30 min; higher = more signal, called active from +8 up or from −8 down;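 further: cell-free assay with purified firefly luciferase at 100 ng per well in PBS; test concentration not given here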
# Sequence of Luciferin 4-monooxygenase (Photinus pyralis) (P08659 whole entry, looked up): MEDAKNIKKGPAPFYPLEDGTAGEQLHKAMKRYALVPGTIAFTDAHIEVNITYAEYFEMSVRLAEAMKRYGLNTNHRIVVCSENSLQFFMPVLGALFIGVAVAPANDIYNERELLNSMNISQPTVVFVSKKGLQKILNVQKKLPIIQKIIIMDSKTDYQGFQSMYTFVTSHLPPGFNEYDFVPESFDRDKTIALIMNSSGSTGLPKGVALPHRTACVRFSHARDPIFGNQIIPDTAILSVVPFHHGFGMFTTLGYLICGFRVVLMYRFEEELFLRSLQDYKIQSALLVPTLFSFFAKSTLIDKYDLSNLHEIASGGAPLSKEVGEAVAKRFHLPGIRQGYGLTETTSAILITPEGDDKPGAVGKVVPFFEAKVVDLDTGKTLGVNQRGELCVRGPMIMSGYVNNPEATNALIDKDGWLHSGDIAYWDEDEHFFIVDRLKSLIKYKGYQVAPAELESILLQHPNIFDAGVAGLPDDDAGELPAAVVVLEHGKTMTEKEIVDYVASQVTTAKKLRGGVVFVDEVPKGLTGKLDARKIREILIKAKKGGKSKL
# [10] = tested on: Wnt5a (protein binding on small-molecule microarray); assay: small molecules binding Wnt5a protein – biophysical, small-molecule microarray, 635/667 nm fluorescence, primary screen (AID 1142); details: 635 nm fluorescence, higher = more signal;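 further: fluorescence read at 667 nm with signal to noise per printed feature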
# [11] = ATP-based viability of Huh7 replicon cells – cell-based, CellTiter-Glo luminescence, basal, 48 h, cytotoxicity control for HCV replication inhibitor project, primary screen (AID 1143); details: higher = more signal, called active from +8 up or from −8 down;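 further: Huh7 hepatoma cells carrying a hepatitis C replication reporter with no stimulus; test concentration not given here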
# [12] = Pseudomonas biofilm growth suppression – PAO1 strain, BacTiter-Glo luminescence, LB-PBS, primary screen (AID 1144); details: P. aeruginosa PAO1 biofilm, 12 h, higher = more signal
# [13] = basal CRE-LacZ reporter activity in PC12 – cell-based, unstimulated, primary screen (AID 1145); details: no forskolin, luminescence, 4.5 h, higher = more signal, called active from +8 up or from −8 down
# [14] = forskolin-driven CRE-LacZ activity in PC12 – cell-based, CRE-LacZ reporter, forskolin-stimulated, primary screen (AID 1146); details: luminescence, 4.5 h, higher = more signal, called active from +8 up or from −8 down;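 further: PC12 cells with 6xCRE LacZ reporter stimulated by forskolin 10 µM; beta-galactosidase reporter signal reflecting CREB driven transcription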
# [15] = biological target: Streptavidin (Streptomyces avidinii) (UniProt P22629); assay: compounds binding control protein streptavidin – biophysical, small-molecule microarray, 635/667 nm fluorescence, artefact control for SMM compound annotation, primary screen (AID 1147); details: higher = more signal;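 further: signal reflects streptavidin binding to arrayed compounds as a control protein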
# Sequence of Streptavidin (Streptomyces avidinii) (P22629 whole entry, looked up): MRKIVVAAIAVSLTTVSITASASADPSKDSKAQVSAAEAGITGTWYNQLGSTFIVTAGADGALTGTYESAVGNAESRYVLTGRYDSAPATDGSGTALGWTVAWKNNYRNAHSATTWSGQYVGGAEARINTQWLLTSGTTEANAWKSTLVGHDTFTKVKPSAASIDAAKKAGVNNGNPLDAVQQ
# [16] = probe aInhba binding on compound microarray – biochemical, small-molecule microarray, 635/667 nm fluorescence, primary screen (AID 1148); details: higher = more signal;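 further: score merges 667nm spot fluorescence with signal-to-noise for antibody binding to printed compounds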
# Torsin-1A (Homo sapiens) [17] = biological target: Torsin-1A (Homo sapiens) (UniProt O14656); assay: TOR1A wild-type binding on microarray – cell lysate, small-molecule microarray, lysate, 635/667 nm, primary screen (AID 1149); details: COS7 hTOR1A-WT lysate, 635 nm fluorescence, higher = more signal
# Sequence of Torsin-1A (Homo sapiens) (O14656 whole entry, looked up): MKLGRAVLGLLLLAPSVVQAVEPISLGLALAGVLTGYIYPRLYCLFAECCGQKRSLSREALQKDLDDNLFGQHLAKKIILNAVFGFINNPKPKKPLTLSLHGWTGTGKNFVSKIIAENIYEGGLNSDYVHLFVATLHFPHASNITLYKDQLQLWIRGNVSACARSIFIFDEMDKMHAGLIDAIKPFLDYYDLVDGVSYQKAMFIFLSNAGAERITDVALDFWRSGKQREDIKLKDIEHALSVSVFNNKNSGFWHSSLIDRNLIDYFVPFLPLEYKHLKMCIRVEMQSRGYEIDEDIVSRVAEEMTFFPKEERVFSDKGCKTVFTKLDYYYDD
# Torsin-1A (Homo sapiens) [18] = biological target: Torsin-1A (Homo sapiens) (UniProt O14656); assay: torsin A mutant lysate binding on microarrays – cell lysate, small-molecule microarray, COS7 lysate, 635/667 nm fluorescence, primary screen (AID 1150); details: COS7 hTOR1A mutant lysate, 635 nm fluorescence, higher = more signal;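 further: score pools 667 nm emission and signal to noise measuring lysate protein binding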
# [19] = tested on: Sonic hedgehog protein (Shh); assay: Sonic hedgehog microarray binding compounds – biochemical, small-molecule microarray, 635/667 nm fluorescence, primary screen (AID 1151); details: 635 nm fluorescence, higher = more signal;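 further: Shh protein binding to compounds spotted on small-molecule microarray slides; score combines spot fluorescence intensity with signal-to-noise across triplicate slides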
Compound,composite z-score [1],composite z-score [2],composite z-score [3],composite z-score [4],composite z-score [5],composite z-score [6],z-score [7],composite z-score (Lefty1),composite z-score [8],z-score [9],composite z-score [10],z-score [11],z-score [12],z-score [13],z-score [14],composite z-score [15],composite z-score [16],composite z-score (Torsin-1A (Homo sapiens) [17]),composite z-score (Torsin-1A (Homo sapiens) [18]),composite z-score [19]
CCOC(=O)C[C@H]1[C@H](OC(=O)c2ccc(C(=O)c3ccccc3)cc2)[C@@H](NC(=O)c2ccc(-c3ccccc3)cc2)c2cc(OCCCO)ccc2N1C(=O)Cc1ccc(OC)cc1,0.0658,0.556,0.0784,0.544,0.51,-0.205,0.967,0.374,0.223,0.408 (inactive),0.0266,0.128 (inactive),-0.271 (inactive),-0.0989 (inactive),-0.539 (inactive),0.324,0.0569,-0.0633,0.022,-0.235
[N-]=[N+]=NCc1ccccc1[C@@H]1OC(c2ccc(OCCCO)cc2)=N[C@]1(CCS(=O)(=O)c1ccccc1)C(=O)O,0.843,0.843,0.809,0.839,0.0575,-0.517,-0.586,0.381,1.17,-5.21 (inactive),0.132,0.0514 (inactive),-0.127 (inactive),1.06 (inactive),-0.0084 (inactive),0.659,-0.0589,0.134,1.09,-1.42
O=C1OCCC=C[C@H]2OC34C=CCN(c5ccc6ccccc6c5)C(=O)[C@H]3N(CCCO)C(=O)[C@@H]4C12 (stereo not given in full),-0.581,-2.27,-0.459,-0.51,-1.25,-2.33,-0.446,-1.81,-1.29,-0.244 (inactive),-1.2,-2.26 (inactive),-0.633 (inactive),-0.0778 (inactive),-0.301 (inactive),-1.16,-0.239,-1.44,-1.79,-1.93
O=C1C2C=CC(C(O)c3ccco3)N(Nc3ccccc3F)C2C(=O)N1c1ccccc1 (stereo not given),0.0678,0.512,0.705,0.791,0.235,-0.327,-0.537,-0.531,0.826,-0.0425 (inactive),0.0072,0.761 (inactive),-0.853 (inactive),-0.136 (inactive),0.942 (inactive),0.99,0.0275,-0.615,-0.0102,0.155
COCCCNC(=O)[C@@]1(CCC(=O)OC(C)(C)C)N=C(c2ccc(OCCCO)cc2)O[C@H]1c1ccccc1N=[N+]=[N-],3.41,1.26,1.04,1.05,1.1,1.15,2.07,-0.167,0.548,-7.45 (inactive),0.573,-0.61 (inactive),0.199 (inactive),0.456 (inactive),-1.71 (inactive),2.07,0.545,0.786,1.04,-0.341
CC(C)(C)OC(=O)CC[C@@]1(C(=O)NCC(O)CO)N=C(c2ccc(OCCCO)cc2)O[C@@H]1c1ccccc1CN=[N+]=[N-] (stereo not given in full),1.41,0.98,0.426,0.91,0.716,0.337,0.404,-0.0839,0.299,-1.78 (inactive),0.167,0.0366 (inactive),-0.719 (inactive),1.98 (inactive),-0.424 (inactive),1.14,-0.0021,1.48,0.654,-0.157
C=CC[C@H](OC(=O)Nc1ccc(SC)cc1)c1ccc(O)c2ccccc12,0.942,1.23,0.492,0.938,1.36,1.23,-1.72,1.08,0.937,-4.58 (inactive),0.336,-6.78 (inactive),-0.921 (inactive),4.1 (inactive),3.2 (inactive),1.61,-0.101,0.557,0.465,1.76
C=C(COC)/C(=C/C[C@H](OC(=O)c1ccncc1)c1ccccc1OCCO)c1cc(C(=O)OC)ccc1OC,0.717,1.06,0.319,0.148,1.17,0.66,0.416,1.32,0.925,-0.756 (inactive),0.163,-2.17 (inactive),0.492 (inactive),11.9 (active),2.47 (inactive),-0.275,-0.0136,1.19,0.664,1.71
NCCCCCCNC(=O)[C@@H]1C[C@@H]2C(=O)N[C@@H](CCCCN)C(=O)N2[C@@H]1c1ccc(O)cc1,1.91,0.153,0.353,-1.97,0.998,1,-0.903,0.731,0.961,0.715 (inactive),0.0704,-2.28 (inactive),-0.611 (inactive),-1.35 (inactive),-0.965 (inactive),-0.865,0.033,0.822,1.03,1.62
CC(=O)N1CC2(CC2)CC1c1ccccc1 (stereo not given),0.712,0.678,0.277,0.59,-0.0582,1.6,0.033,-0.46,0.251,2.49 (inactive),0.898,-0.283 (inactive),0.108 (inactive),0.397 (inactive),-0.366 (inactive),0.547,0.507,0.192,0.421,-0.515
